Screens as filed in PubChem.
BL2 CD40 inh: CD40 pathway inhibition in BL2 cells. inhibition, % at 10 µM. BL2 NF-kB luciferase reporter, CD40L-induced, 4 h. 83,000 tested, 0.94% active;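 active = mean inhibition of at least 50% with a set share of replicates also reaching that level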;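 also: 0% = neutral control wells and 100% = IKK inhibitor VII at 50 µM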
* = called active by the depositor; ! = not confirmed by another sample; [ ] = remark or other dose. The sample as a whole holds a higher share of hits than the screen did.

SMILES	BL2 CD40 inh
CN(C)c1ccc(C=C2C=C(c3ccccc3)OC2=O)cc1	-1
O=C(CCN1CCC(c2ccccc2)C1)c1ccccc1 (stereo not drawn)	5
COc1cccc(CN(C)C(=O)c2ccc(Oc3ccccc3)cc2)c1OC	8
O=C(Nc1ncccc1O)c1cc2ccccc2o1	-9
O=C1COc2ccc(C(=O)c3ccccc3C(=O)NCc3ccccc3)cc2N1	8
COCC(=O)N1[C@@H](C#N)[C@@H](c2ccc(C#Cc3ccccc3F)cc2)[C@@H]1CO	-14[25 µM]
N#C[C@H]1[C@@H](c2ccccc2)[C@H](CO)N1C(=O)Nc1cccc(F)c1	12[25 µM]
Cc1cc(C(=O)COC(=O)c2n[nH]c(=O)c3ccccc23)c(C)n1C(C)C	-36
O=C1c2ccccc2-c2nc3ccccc3nc21	-118
COc1ccc(S(=O)(=O)N(C)C[C@@H]2OCc3ccccc3-c3ccccc3C(=O)N([C@H](C)CO)C[C@H]2C)cc1	-1
COc1ccc(S(=O)(=O)Nc2ccc3c(c2)[C@H]2C[C@@H](CC(=O)N(C)C)O[C@@H](CO)[C@H]2O3)cc1	1[25 µM]
COc1ccccc1NC(=O)NC1CC(=O)N(c2ccc3c(c2)OCCO3)C1 (stereo not drawn)	9
COc1cccc(-c2ccc3c(c2)[C@@H]2[C@@H](CCN2C(=O)C2CC2)[C@H](CO)N3)c1	1
C[C@@H]1CN([C@@H](C)CO)C(=O)Cc2cc(NS(=O)(=O)c3ccc(Cl)cc3)ccc2O[C@H]1CN(C)Cc1ccc(Cl)c(Cl)c1	65*
N#Cc1cccc(-c2ccc([C@@H]3[C@@H](CO)N4CCCCN(Cc5ccccc5F)C[C@@H]34)cc2)c1	14[25 µM]
N#C[C@H]1[C@H](c2ccc(C3=CCCC3)cc2)[C@H](CO)N1C(=O)C1CC1	10
O=C(C1CC1)N1C[C@@H]2N[C@H](C1)C2c1ccc(-c2cccc(F)c2)cc1 (stereo partly drawn)	60*!
O=S(=O)(c1cccc(-c2cn3ccccc3n2)c1)N1CCCCC1	7
C[C@@H]1CCCCO[C@@H](CN(C)S(=O)(=O)c2cn(C)cn2)[C@@H](C)CN([C@H](C)CO)C(=O)c2cc(N(C)C)ccc2O1	-1[25 µM]
CCCn1c(C)cc(C(=O)Cn2nnc3ccccc3c2=O)c1C	24
Cc1ccc(C)c(S(=O)(=O)N2CCN(C(=O)[C@H](Cc3ccccc3)NC(=O)c3ccco3)CC2)c1	8
CCCCNC(=O)C1(C)CCN1C(=O)c1ccccc1Br (stereo not drawn)	9
C[C@@H]1CN([C@@H](C)CO)C(=O)Cc2cc(NS(=O)(=O)c3ccccc3)ccc2O[C@H]1CN(C)Cc1ccc(Cl)c(Cl)c1	68*
CCN(C[C@@H]1[C@@H](c2ccccc2)[C@H](CO)N1C(=O)COC)S(C)(=O)=O	-7[25 µM]
C=CC(=O)N1C/C(=C/c2ccc(Cl)cc2)C(=O)/C(=C\c2ccc(Cl)cc2)C1	93*
SMILES	BL2 CD40 inh
C[C@@H](NC(=O)C[C@H]1C[C@H]2c3cc(NS(=O)(=O)c4ccc(F)cc4)ccc3O[C@H]2[C@@H](CO)O1)c1ccccc1	12[25 µM]
CCCNC(=O)N(C)C[C@H]1Oc2cc(-c3ccccc3)ccc2S(=O)(=O)N([C@H](C)CO)C[C@@H]1C	7[25 µM]
CCCC(NS(=O)(=O)c1ccc(C)cc1)C(=O)O (stereo not drawn)	15
C[C@H]1CN([C@@H](C)CO)C(=O)c2cc(-c3cccnc3)cnc2O[C@H]1CN(C)C(=O)Nc1ccccc1	-10[25 µM]
CC(C)NC(=O)N(C)C[C@@H]1Oc2c(cccc2N(C)C)C(=O)N(C)C[C@H]1C	0
COC(=O)C1=C(C(=O)OC)C(C(=O)OC)C(C(=O)OC)C(C(=O)OC)(C(=O)OC)C(C(=O)OC)=C1C(=O)OC (stereo not drawn)	75*
C/C=C/c1ccc(C2[C@@H]3CN(C(=O)Nc4ccccc4F)C[C@H]2N3)cc1 (stereo partly drawn)	-4[25 µM]
C[C@H](CO)N1C[C@H](C)[C@@H](CN(C)C(=O)C2CCOCC2)Oc2ncc(C#CCc3ccccc3)cc2C1=O	41[25 µM]
O=C(c1cccc(F)c1)N1C[C@@H]2[C@H](c3ccccc31)[C@@H](CO)N2C(=O)c1cccc(F)c1	0
CCCNC(=O)N1CC2(CN(Cc3cccnc3)C2)c2c(n(C)c3cc(OC)ccc23)[C@H]1CO	-18[25 µM]
COc1ccc(C(=O)Nc2nnc(S(=O)(=O)Cc3ccccc3)s2)cc1	6
COc1ccc(NC(=O)Nc2nc(C(N)CC(C)C)cs2)cc1 (stereo not drawn)	2
O=C(COC(=O)c1cc([N+](=O)[O-])ccc1N1CCOCC1)Nc1cc(F)ccc1F	-10
COc1ccc2c3c([nH]c2c1)[C@H](CO)N(C(=O)c1ccccc1)CC31CN(C(=O)c2cccc(F)c2)C1	3
CCCCn1c(N)c(N(CCOC)C(=O)c2ccc(N3CCCC3)c([N+](=O)[O-])c2)c(=O)[nH]c1=O	8
O=C(N/N=C/c1ccc2c(c1)OCO2)c1ccc2c(c1)OCO2	-62
O=C(CN1CCCC1)N1c2ccccc2Sc2ccccc21	1
COc1cccc(-c2cc3nc4c(c(NCC(C)(C)CN(C)C)n3n2)CCCC4)c1	63*
Cc1oc(-c2nc3ccccc3n2C)cc1C(=O)c1ccccc1	62*
